Potency estimated from few doses data for seven molecules are collected here from article PMC11062922 (Nature Chemical Biology, 2023).

Holding throughout (design): species or system human, MV4-11 + K-562 + COLO205 + SK-N-BE2 + OVCAR-8
The test system of one experiment is CDC42. As to conditions: read-out: apparent Kd; compound concentrations: 100 nM and 1000 nM (sheet 'Samples'), CATDS: 0.48931368679936299; n = 1.
The next experiment relates to CDKL5. As to conditions: read-out: apparent Kd; compound concentrations: 100 nM and 1000 nM (sheet 'Samples'), CATDS: 0.51116349982272002; n = 1.
The test system of another experiment is CAMK4. As to conditions: read-out: apparent Kd; compound concentrations:100 nM and 1000 nM (sheet 'Samples'); n = 1.
The next experiment relates to CDK10. As to conditions: read-out: apparent Kd; compound concentrations:100 nM and 1000 nM (sheet 'Samples'); n = 1.
Another experiment concerns CDK6. As to conditions: read-out: apparent Kd; compound concentrations:100 nM and 1000 nM (sheet 'Samples'); n = 1.
For a further experiment, the system named is HSP90B1. As to conditions: read-out: apparent Kd; compound concentrations:100 nM and 1000 nM (sheet 'Samples'); n = 1.
A further experiment concerns MAPK9. As to conditions: read-out: apparent Kd; compound concentrations:100 nM and 1000 nM (sheet 'Samples'); n = 1.
For another experiment, the system named is CDC42BPG. As to conditions: read-out: apparent Kd, n = 1.
Another experiment has as its system HSPE1. As to conditions: read-out: apparent Kd; compound concentrations:100 nM and 1000 nM (sheet 'Samples'); n = 1.
A further experiment deals with CDC42BPA. As to conditions: read-out: apparent Kd; compound concentrations: 100 nM and 1000 nM (sheet 'Samples'), CATDS: 6.9468579457902302E-2; n = 1.
Another experiment deals with CDC42BPB. As to conditions: read-out: apparent Kd; compound concentrations: 100 nM and 1000 nM (sheet 'Samples'), CATDS: 0.12045997656794601; n = 1.
For a further experiment, the system named is PKN1. As to conditions: read-out: apparent Kd; compound concentrations: 100 nM and 1000 nM (sheet 'Samples'), CATDS: 6.0218156247889197E-2; n = 1.
The test system of a further experiment is PRKACA. As to conditions: read-out: apparent Kd; compound concentrations: 100 nM and 1000 nM (sheet 'Samples'), CATDS: 0.135293982303474; n = 1.
In another experiment the test system is PRKACB. As to conditions: read-out: apparent Kd; compound concentrations: 100 nM and 1000 nM (sheet 'Samples'), CATDS: 0.11075307193468301; n = 1.
A further experiment concerns PRKG1. As to conditions: read-out: apparent Kd; compound concentrations: 100 nM and 1000 nM (sheet 'Samples'), CATDS: 7.6658344406139403E-2; n = 1.
The test system of the next experiment is PRKX. As to conditions: read-out: apparent Kd; compound concentrations: 100 nM and 1000 nM (sheet 'Samples'), CATDS: 6.23454867877557E-2; n = 1.
Another experiment concerns ROCK1. As to conditions: read-out: apparent Kd; compound concentrations: 100 nM and 1000 nM (sheet 'Samples'), CATDS: 0.22662167781686399; n = 1.
In a further experiment the test system is ROCK2. As to conditions: read-out: apparent Kd; compound concentrations: 100 nM and 1000 nM (sheet 'Samples'), CATDS: 0.23262842536730999; n = 1.
In another experiment the test system is CAMK2B. As to conditions: read-out: apparent Kd; compound concentrations: 100 nM and 1000 nM (sheet 'Samples'), CATDS: 0.17838032280045099; n = 1.
For a further experiment, the system named is EGFR. As to conditions: read-out: apparent Kd; compound concentrations: 100 nM and 1000 nM (sheet 'Samples'), CATDS: 0.186882259763333; n = 1.
The subject of another experiment is FN3KRP. As to conditions: read-out: apparent Kd; compound concentrations: 100 nM and 1000 nM (sheet 'Samples'), CATDS: 0.322807069227038; n = 1.
A further experiment relates to NQO2. As to conditions: read-out: apparent Kd; compound concentrations: 100 nM and 1000 nM (sheet 'Samples'), CATDS: 0.51408272608471794; n = 1.
In a further experiment the test system is MYLK3. As to conditions: read-out: apparent Kd; compound concentrations: 100 nM and 1000 nM (sheet 'Samples'), CATDS: 0.26108904226554702; n = 1.
The subject of the next experiment is NLK. As to conditions: read-out: apparent Kd; compound concentrations: 100 nM and 1000 nM (sheet 'Samples'), CATDS: 0.267890772302949; n = 1.
Another experiment relates to TNIK. As to conditions: read-out: apparent Kd; compound concentrations: 100 nM and 1000 nM (sheet 'Samples'), CATDS: 0.264395551516103; n = 1.
The subject of another experiment is CDK2. As to conditions: read-out: apparent Kd; compound concentrations:100 nM and 1000 nM (sheet 'Samples'); n = 1.
For a further experiment, the system named is CDK4. As to conditions: read-out: apparent Kd; compound concentrations:100 nM and 1000 nM (sheet 'Samples'); n = 1.
For the next experiment, the system named is GSK3A. As to conditions: read-out: apparent Kd; compound concentrations:100 nM and 1000 nM (sheet 'Samples'); n = 1.
The next experiment relates to ILK. As to conditions: read-out: apparent Kd; compound concentrations:100 nM and 1000 nM (sheet 'Samples'); n = 1.
For the next experiment, the system named is OPA1. As to conditions: read-out: apparent Kd; compound concentrations:100 nM and 1000 nM (sheet 'Samples'); n = 1.
The next experiment deals with SMC4. As to conditions: read-out: apparent Kd; compound concentrations:100 nM and 1000 nM (sheet 'Samples'); n = 1.
In another experiment the test system is VDAC3. As to conditions: read-out: apparent Kd; compound concentrations:100 nM and 1000 nM (sheet 'Samples'); n = 1.

The structures appear in SMILES notation. Read-outs that look alike come from different tables or passages of the source.

On to `COc1ccc(Nc2nccc(N3CCC(NC(=O)Nc4cccc(C(C)=O)c4)C3)n2)cc1` (centres unmarked) [GSK1379731A], for which the potency estimated from few doses in the experiment on CDC42 was 1.58 µM; in the experiment on CDKL5, 1.45 µM.
As for `FC(F)(F)c1cc(Nc2nccc(-c3c(-c4ccc(Cl)cc4)nn4ncccc34)n2)ccc1Cl` [GW829351X], the potency estimated from few doses was 2.17 µM in the experiment with CAMK4; 1.11 µM in the experiment with CDK10; 1.6 µM in the experiment on CDK6; 0.114 µM in the experiment with HSP90B1; 1.95 µM in the experiment with MAPK9.
Turning to `O=C(Nc1n[nH]c2nc(-c3ccccc3)ccc12)C1CC1` [SB-708999], the potency estimated from few doses in the experiment on CDC42BPG (compound concentrations:100 nM and 1000 nM (sheet 'Samples')) was 1.76 µM; in the experiment on HSPE1, 0.296 µM.
Turning to `NCCCC(NC(=O)c1cc(Br)c(-c2ccnc3[nH]ccc23)s1)c1ccccc1.NCCCC(NC(=O)c1cc(Br)c(-c2ccnc3[nH]ccc23)s1)c1ccccc1.O=C(O)C(F)(F)F.O=C(O)C(F)(F)F` (centres unmarked) [GSK1287544A], the potency estimated from few doses in the experiment with CDC42BPA was 0.735 µM; in the experiment on CDC42BPB, 0.111 µM; in the experiment on CDC42BPG (compound concentrations: 100 nM and 1000 nM (sheet 'Samples'), CATDS: 0.15429937992002599) it was 0.065 µM; in the experiment with PKN1, 1.75 µM; in the experiment with PRKACA, 0.0853 µM; in the experiment with PRKACB, 0.137 µM. Also, the potency estimated from few doses with PRKG1 was 0.465 µM; in the experiment with PRKX, 1.37 µM; in the experiment on ROCK1, 0.0333 µM; in the experiment with ROCK2 it was 0.0319 µM.
On to `CS(=O)(=O)CCNCc1cc(-c2cc3c(Nc4ccc(OCc5cccc(F)c5)c(Cl)c4)ncnc3s2)cs1` [GSK300014A], for which the potency estimated from few doses is 0.575 µM in the experiment on CAMK2B, 0.481 µM with EGFR, 0.112 µM in the experiment on FN3KRP and 0.0486 µM with NQO2.
As for `O=C(Nc1n[nH]c2cc(-c3ccccc3)ccc12)C1CC1` [SB-732941], the potency estimated from few doses with CDC42BPG (compound concentrations: 100 nM and 1000 nM (sheet 'Samples'), CATDS: 0.214831425335373) is 2.21 µM; with MYLK3, 1.45 µM; with NLK it was 1.38 µM; with TNIK, 1.42 µM.
Take `O=C(Nc1n[nH]c2nc(-c3nccs3)c(Br)cc12)C1CC1` [SB-742251]: the potency estimated from few doses in the experiment on CAMK4 is 1.8 µM; in the experiment on CDK2, 1.64 µM; in the experiment on CDK4 it was 1.48 µM; with GSK3A it was 0.873 µM; in the experiment on ILK it was 2.01 µM; in the experiment with OPA1, 1.52 µM. Besides, the potency estimated from few doses with SMC4 was 1.95 µM; in the experiment on VDAC3, 2 µM.
